Common to all, as to settings: mRNA level, 48 h; actives raise or lower the signal
Read-out in test [1]: Cytochrome P450 (CYP24A1), CYP24A1 (gene 1591)
Description: LTEA_HepaRG_CYP24A1: Life Technologies and Expression Analysis (LTEA) Assay for Cytochrome P450 (CYP24A1) using HepaRG (AID 2283478). The method, boiled down: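 qRT-PCR read-out: CYP24A1 transcript levels normalized to three housekeeping genes, bidirectional curve fits against 0.5% DMSO baseline. Human HepaRG cells treated 48 h with chemicals at eight concentrations from 100 uM in half-log steps.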

Read-out in test [2]: Cytochrome P450 (CYP1A2), CYP1A2 (gene 1544)
Description: LTEA_HepaRG_CYP1A2: Life Technologies and Expression Analysis (LTEA) Assay for Cytochrome P450 (CYP1A2) using HepaRG (AID 2283479). The method, boiled down:
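HepaRG, 48 h exposure, top 100 uM, half-log 8-pt, 0.5% DMSO vehicle, duplicates. Readout: TaqMan qRT-PCR of CYP1A2 mRNA, housekeeping-normalized (ACTB/GAPDH/POLR2A). Gain/loss fit relative to DMSO baseline.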

Read-out in test [3]: cysteine-aspartic acid protease (CASP8), CASP8 (gene 841)
Description: LTEA_HepaRG_CASP8: Life Technologies and Expression Analysis (LTEA) Assay for cysteine-aspartic acid protease (CASP8) using HepaRG (AID 2283480). The method, boiled down:
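qRT-PCR readout of CASP8 mRNA, normalized to three housekeeping genes, after 48 h chemical exposure of HepaRG cells; 8-point half-log series, top 100 uM, 0.5% DMSO vehicle. Bidirectional curve fitting against DMSO baseline.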

Read-out in test [4]: Cytochrome P450 (CYP2B6), CYP2B6 (gene 1555)
The test can be described thus: LTEA_HepaRG_CYP2B6: Life Technologies and Expression Analysis (LTEA) Assay for Cytochrome P450 (CYP2B6) using HepaRG (AID 2283481). The method, boiled down: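 Read-out is CYP2B6 mRNA by TaqMan qRT-PCR, normalized to three housekeeping genes and fitted bidirectionally against 0.5% DMSO baseline. Human HepaRG cells received test chemicals for 48 h, top concentration 100 uM, half-log dilutions.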

Read-out in test [5]: Cytochrome P450 2C19 (Homo sapiens) (UniProt P33261)
The test can be described thus: LTEA_HepaRG_CYP2C19: Life Technologies and Expression Analysis (LTEA) Assay for CYP2C19 using HepaRG (AID 2283482). In a few lines:
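HepaRG, 48 h chemical exposure, 8-pt half-log series from 100 uM in 0.5% DMSO, duplicates. Readout: CYP2C19 mRNA by TaqMan qRT-PCR, housekeeping-normalized. Bidirectional fit vs DMSO baseline; phenobarbital 1mM as induction control.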

Read-out in the next test: CYP2C8 (gene 1558)
Description: LTEA_HepaRG_CYP2C8: Life Technologies and Expression Analysis (LTEA) Assay for CYP2C8 using HepaRG (AID 2283483). The method, boiled down: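 HepaRG (human liver line), 48 h chemical exposure, 8-pt half-log series from 100 uM, 0.5% DMSO vehicle. Readout: CYP2C8 transcript by qRT-PCR, housekeeping-normalized. Bidirectional fit vs DMSO baseline.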

Read-out in a further test: CYP2C9 (gene 1559)
Description: LTEA_HepaRG_CYP2C9: Life Technologies and Expression Analysis (LTEA) Assay for CYP2C9 using HepaRG (AID 2283484). The method, boiled down:
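HepaRG, 48 h dosing, 8-pt half-log series, top 100 uM, 0.5% DMSO vehicle. Read-out: CYP2C9 transcript by TaqMan qRT-PCR, housekeeping-normalized (ACTB/GAPDH/POLR2A). Gain or loss fitted vs DMSO baseline.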

Read-out in another test: CYP4A11 (gene 1579)
Description: LTEA_HepaRG_CYP4A11: Life Technologies and Expression Analysis (LTEA) Assay for CYP4A11 using HepaRG (AID 2283486). In a few lines: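 CYP4A11 transcript levels were quantified by TaqMan qRT-PCR after HepaRG human liver cells were treated for 48 hours with test chemicals (top 100 uM, half-log dilutions, 0.5% DMSO). Gain or loss of signal was fitted relative to DMSO.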

Read-out in test [6]: Cytochrome P450 3A4 (Homo sapiens) (UniProt P08684)
The test can be described thus: LTEA_HepaRG_CYP3A4: Life Technologies and Expression Analysis (LTEA) Assay for CYP3A4 using HepaRG (AID 2283487). The method, boiled down: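 HepaRG, 48 h exposure, 8-pt CRC from 100 uM (half-log), 0.5% DMSO, duplicates; serum-free induction medium. Readout: CYP3A4 mRNA, qRT-PCR, ACTB/GAPDH/POLR2A normalization. Bidirectional fit vs DMSO.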

Read-out in test [7]: DNA damage-inducible transcript 3 (DDIT3), DDIT3 (gene 1649)
The test can be described thus: LTEA_HepaRG_DDIT3: Life Technologies and Expression Analysis (LTEA) Assay for DNA damage-inducible transcript 3 (DDIT3) using HepaRG (AID 2283488). The method, boiled down: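 Cells are human HepaRG liver cells treated for 48 h with eight half-log concentrations up to 100 uM in 0.5% DMSO. Transcript levels come from qRT-PCR normalized to three housekeeping genes, with activity fitted in both directions relative to vehicle.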

Read-out in test [8]: Early growth response protein 1 (EGR1) transcription factor, EGR1 (gene 1958)
Description: LTEA_HepaRG_EGR1: Life Technologies and Expression Analysis (LTEA) Assay for Early growth response protein 1 (EGR1) transcription factor using HepaRG (AID 2283490). In a few lines: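 HepaRG, 48 h exposure, 8-pt half-log series from 100 uM, 0.5% DMSO vehicle; EGR1 transcript by TaqMan qRT-PCR (Fluidigm array), housekeeping-normalized; bidirectional fit relative to DMSO baseline.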

Read-out in test [9]: Ezrin (EZR), EZR (gene 7430)
Description: LTEA_HepaRG_EZR: Life Technologies and Expression Analysis (LTEA) Assay for Ezrin (EZR) using HepaRG (AID 2283491). In a few lines: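 Read-out is EZR transcript level by qRT-PCR, normalized to three housekeeping genes and fitted bidirectionally against the DMSO control. Human HepaRG cells received test chemicals for 48 h at eight half-log concentrations up to 100 uM in 0.5% DMSO.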

Read-out in test [10]: Cytochrome P450 3A7 (Homo sapiens) (UniProt P24462)
The test can be described thus: LTEA_HepaRG_CYP3A7: Life Technologies and Expression Analysis (LTEA) Assay for CYP3A7 using HepaRG (AID 2283492). The method, boiled down: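 CYP3A7 transcript levels were read by TaqMan qRT-PCR on Fluidigm arrays after 48 h chemical exposure of human HepaRG cells, with housekeeping-gene normalisation. Eight half-log concentrations up to 100 uM in 0.5% DMSO were tested in duplicate.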

Read-out in another test: CYP3A5 (gene 1577)
The test can be described thus: LTEA_HepaRG_CYP3A5: Life Technologies and Expression Analysis (LTEA) Assay for CYP3A5 using HepaRG (AID 2283493). In a few lines: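 Human HepaRG hepatic cells receive 48 h chemical treatment at eight concentrations (half-log steps from 100 uM) in 0.5% DMSO. Expression of CYP3A5 is quantified by Fluidigm qRT-PCR and normalized to three reference genes.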

Read-out in test [11]: Fatty Acid-Binding Protein 1 (FABP1), FABP1 (gene 2168)
The test can be described thus: LTEA_HepaRG_FABP1: Life Technologies and Expression Analysis (LTEA) Assay for Fatty Acid-Binding Protein 1 (FABP1) using HepaRG (AID 2283494). In a few lines:
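qRT-PCR readout of FABP1 transcript (normalized to three housekeeping genes) after 48 h chemical exposure of HepaRG cells; eight concentrations, half-log steps, max 100 uM, 0.5% DMSO vehicle; gain or loss fitted relative to DMSO baseline.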

Read-out in test [12]: Cytochrome P450 4A22 (Homo sapiens) (UniProt Q5TCH4)
Description: LTEA_HepaRG_CYP4A22: Life Technologies and Expression Analysis (LTEA) Assay for Cytochrome P450 4A22 (CYP4A22) using HepaRG (AID 2283495). The method, boiled down:
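HepaRG, 48 h post-plating -> serum-free induction medium; dosed 48 h, duplicate, 8 conc. (100 uM top, half-log), 0.5% DMSO. Readout: CYP4A22 mRNA by qRT-PCR, ACTB/GAPDH/POLR2A normalization; gain/loss fit relative to DMSO.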

Read-out in test [13]: Cytochrome P450 7A1 (Homo sapiens) (UniProt P22680)
The test can be described thus: LTEA_HepaRG_CYP7A1: Life Technologies and Expression Analysis (LTEA) Assay for Cytochrome P450 7A1 (CYP7A1) using HepaRG (AID 2283496). The method, boiled down: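 HepaRG, 48 h exposure, 8-pt half-log series from 100 uM, 0.5% DMSO vehicle, duplicates. Readout: TaqMan qRT-PCR mRNA vs three housekeeping genes; bidirectional curve fit against DMSO baseline.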

Read-out in test [14]: Glutathione S-Transferase (GSTA2), GSTA2 (gene 2939)
Description: LTEA_HepaRG_GSTA2: Life Technologies and Expression Analysis (LTEA) Assay for Glutathione S-Transferase (GSTA2) using HepaRG (AID 2283497). In a few lines:
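qRT-PCR readout of GSTA2 transcript, normalized to three housekeeping genes, fitted bidirectionally against 0.5% DMSO baseline. Differentiated HepaRG cells received compound for 48 h at 8 concentrations (top 100 uM, half-log steps).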

Read-out in a further test: CYP2E1 (gene 1571)
Description: LTEA_HepaRG_CYP2E1: Life Technologies and Expression Analysis (LTEA) Assay for CYP2E1 using HepaRG (AID 2283485). The method, boiled down: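 Readout is qRT-PCR of CYP2E1 mRNA, normalized to three housekeeping genes and fitted bidirectionally against 0.5% DMSO. HepaRG cells were dosed 48 h at eight concentrations, highest 100 uM with half-log dilutions.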

Read-out in test [15]: Pro-epidermal growth factor (Homo sapiens) (UniProt P01133)
Description: LTEA_HepaRG_EGF: Life Technologies and Expression Analysis (LTEA) Assay for Epidermal growth factor (EGF) using HepaRG (AID 2283489). The method, boiled down:
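qRT-PCR readout of EGF transcript after 48 h chemical exposure of HepaRG cells; eight concentrations from 100 uM down in half-log steps, duplicate wells, 0.5% DMSO vehicle. Bidirectional curve fitting against DMSO baseline.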

Calls of active or inactive are those of the source. The calls were made as follows: active = hit-call score of the fitted dose curve at least 0.9, where 1 is the maximum; inactive = score below 0.9.

Chain of Cytochrome P450 2C19 (Homo sapiens) (P33261 whole entry, looked up): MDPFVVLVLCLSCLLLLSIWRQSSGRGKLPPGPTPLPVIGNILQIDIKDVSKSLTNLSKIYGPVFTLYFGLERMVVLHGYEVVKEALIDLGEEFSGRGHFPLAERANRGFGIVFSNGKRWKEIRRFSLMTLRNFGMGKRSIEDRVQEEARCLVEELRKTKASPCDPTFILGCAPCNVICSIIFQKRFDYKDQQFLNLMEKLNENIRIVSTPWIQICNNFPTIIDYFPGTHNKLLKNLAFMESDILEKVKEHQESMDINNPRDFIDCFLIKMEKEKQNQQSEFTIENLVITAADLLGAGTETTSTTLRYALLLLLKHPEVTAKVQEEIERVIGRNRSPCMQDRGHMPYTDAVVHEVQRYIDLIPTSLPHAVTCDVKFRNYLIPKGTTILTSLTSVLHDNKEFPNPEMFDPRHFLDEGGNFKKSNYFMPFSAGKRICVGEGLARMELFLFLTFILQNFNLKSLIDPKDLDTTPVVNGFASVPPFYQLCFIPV
Chain of Cytochrome P450 3A4 (Homo sapiens) (P08684 whole entry, looked up): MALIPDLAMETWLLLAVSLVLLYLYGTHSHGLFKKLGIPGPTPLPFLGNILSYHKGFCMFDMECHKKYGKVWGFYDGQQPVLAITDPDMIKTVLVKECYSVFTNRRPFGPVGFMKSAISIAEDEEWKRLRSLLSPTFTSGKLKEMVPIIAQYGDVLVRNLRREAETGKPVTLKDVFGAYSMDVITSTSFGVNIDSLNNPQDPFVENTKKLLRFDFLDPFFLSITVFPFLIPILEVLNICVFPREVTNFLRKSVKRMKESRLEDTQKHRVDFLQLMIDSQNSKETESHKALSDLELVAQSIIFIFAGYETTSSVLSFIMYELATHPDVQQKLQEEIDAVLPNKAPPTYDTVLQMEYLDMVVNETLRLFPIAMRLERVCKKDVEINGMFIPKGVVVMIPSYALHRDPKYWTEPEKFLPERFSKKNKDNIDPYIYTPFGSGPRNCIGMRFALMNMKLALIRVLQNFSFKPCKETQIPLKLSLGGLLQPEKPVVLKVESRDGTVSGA
Chain of Cytochrome P450 3A7 (Homo sapiens) (P24462 whole entry, looked up): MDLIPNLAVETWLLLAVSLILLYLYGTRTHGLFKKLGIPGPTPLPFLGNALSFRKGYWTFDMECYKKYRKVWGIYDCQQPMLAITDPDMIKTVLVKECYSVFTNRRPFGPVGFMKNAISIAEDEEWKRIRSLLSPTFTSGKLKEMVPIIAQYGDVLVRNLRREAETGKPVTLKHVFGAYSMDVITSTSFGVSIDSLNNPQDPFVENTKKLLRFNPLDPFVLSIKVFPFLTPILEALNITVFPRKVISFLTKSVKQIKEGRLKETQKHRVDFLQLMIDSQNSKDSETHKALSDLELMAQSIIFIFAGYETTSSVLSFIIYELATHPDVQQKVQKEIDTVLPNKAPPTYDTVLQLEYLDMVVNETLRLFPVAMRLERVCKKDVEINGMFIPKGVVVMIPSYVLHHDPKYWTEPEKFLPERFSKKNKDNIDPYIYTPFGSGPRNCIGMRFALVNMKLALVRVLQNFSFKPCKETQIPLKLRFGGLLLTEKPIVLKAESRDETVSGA

On to `C#CC(O)C(CC)CCCC` (stereo not drawn), for which the molecule was called inactive (in [1]; in test [2]; in test [3]; in [5]; with CYP2C8 (gene 1558); with CYP2C9 (gene 1559)). The result (with CYP4A11 (gene 1579); in [6]; in [7]; in test [8]; in test [9]; in test [10]) was inactive. Further, the molecule was called inactive (with CYP3A5 (gene 1577); in [11]; in [12]; in test [13]; in test [14]). The AC50 – broadly, the midpoint of the concentration-response curve, whichever way the signal moves – in test [4] is 24.4 µM (active).
Take `CN(C)CCCN(C)CCCN(C)C`: the result (in test [1]; in test [2]; in test [3]; in test [4]; in test [5]; with CYP2C8 (gene 1558)) was inactive. Moreover, the molecule was classed as inactive (with CYP2C9 (gene 1559); with CYP2E1 (gene 1571); in test [6]; in [7]; in test [8]; in test [9]). For the same molecule, the result (in [10]; with CYP3A5 (gene 1577); in [11]; in test [12]; in test [13]; in [14]) was inactive.
As to `CCCC(=O)O`, the result (in test [1]; in test [2]; in [3]; in test [4]; in [5]; in the test with CYP2C8 (gene 1558)) was inactive. In addition, the result (with CYP2C9 (gene 1559); with CYP4A11 (gene 1579); in test [6]; in [7]; in test [15]; in [8]) was inactive. The call (in [9]; in [10]; with CYP3A5 (gene 1577); in [11]; in [12]; in test [13]) was inactive. Besides, the call in test [14] was inactive.
Consider `Cc1occc(=O)c1O`, for which the result (in test [1]; in test [2]; in test [3]; in test [4]; in [5]; in the test with CYP2C8 (gene 1558)) was inactive. The result (with CYP2C9 (gene 1559); in the test with CYP4A11 (gene 1579); in test [6]; in [7]; in test [8]; in [9]) was inactive. Further, the call (in [10]; with CYP3A5 (gene 1577); in test [11]; in [12]; in test [13]; in test [14]) was inactive.
